According to PubChem BioAssay (NCI):
Where “and” joins values, the source holds several entries; their conditions need not be identical. Identical values can stand only once. Compounds without any hit were thinned out: in the full panel of roughly 83,000, 20% have a hit.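 Single-concentration screen, 48 h exposure, 96-well plates. Endpoint: percent growth. Below 10 = active.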 Calls of active or inactive are those of the source.

Key:
Assay in all cases: NCI-60 one-dose screen, 48 h (100 = growth as untreated, 0 = no growth, -100 = all killed)
Conditions in all cases: 10 µM unless noted
UACC-62 melanoma = tested on: UACC-62 melanoma
TK-10 renal = tested on: TK-10 renal
HCT-15 colon = tested on: HCT-15 colon
HT29 colon = tested on: HT29 colon
SNB-75 CNS = tested on: SNB-75 CNS
SNB-19 CNS = tested on: SNB-19 CNS
PC-3 prostate = tested on: PC-3 prostate
SK-MEL-5 melanoma = tested on: SK-MEL-5 melanoma
SK-MEL-28 melanoma = tested on: SK-MEL-28 melanoma
SN12C renal = tested on: SN12C renal
UO-31 renal = tested on: UO-31 renal
ACHN renal = tested on: ACHN renal
CAKI-1 renal = tested on: CAKI-1 renal
A498 renal = tested on: A498 renal
HL-60(TB) leukemia = tested on: HL-60(TB) leukemia
CCRF-CEM leukemia = tested on: CCRF-CEM leukemia
U251 CNS = tested on: U251 CNS
SK-MEL-2 melanoma = tested on: SK-MEL-2 melanoma

CCOC(=O)c1c(SC)nc(-c2ccc(Cl)cc2)sc1=N
growth (UACC-62 melanoma): 5.48% [100 µM] (active) and 7.26% [100 µM] (active)
growth (TK-10 renal): 6.59% [100 µM] (active) and 15.8% [100 µM] (inactive)

O=S(=O)(F)c1cccc(Cl)c1C[P+](c1ccccc1)(c1ccccc1)c1ccccc1
growth (HCT-15 colon): 91.7% (inactive)
growth (HT29 colon): 96.7% (inactive)
growth (SNB-75 CNS): 81.2% (inactive)
growth (SNB-19 CNS): 100% (inactive)
growth (PC-3 prostate): 85.4% (inactive)
growth (SK-MEL-5 melanoma): 90.4% (inactive)
growth (UACC-62 melanoma): 90.2% (inactive)
growth (SK-MEL-28 melanoma): 109% (inactive)
growth (SN12C renal): 102% (inactive)
growth (UO-31 renal): 88.3% (inactive)
growth (TK-10 renal): 116% (inactive)
growth (ACHN renal): 97.7% (inactive)
growth (CAKI-1 renal): 94.4% (inactive)
growth (A498 renal): 122% (inactive)
growth (HL-60(TB) leukemia): 98.9% (inactive)
growth (CCRF-CEM leukemia): 86.7% (inactive)

CCOC(=O)C1=C(C)/C(=C\c2[nH]c(C)c(C(=O)OCC)c2C)N=C1C
growth (HL-60(TB) leukemia): 41.6% (inactive)

CC(Oc1ccc(-c2ccccc2)cc1)C(=O)O (stereo not drawn)
growth (HCT-15 colon): 108% (inactive)
growth (HT29 colon): 103% (inactive)
growth (SNB-75 CNS): 91.6% (inactive)
growth (SNB-19 CNS): 97% (inactive)
growth (U251 CNS): 97.4% (inactive)
growth (SK-MEL-5 melanoma): 97% (inactive)
growth (SK-MEL-28 melanoma): 110% (inactive)
growth (SK-MEL-2 melanoma): 107% (inactive)
growth (SN12C renal): 104% (inactive)
growth (UO-31 renal): 91.8% (inactive)
growth (CAKI-1 renal): 99.2% (inactive)
growth (A498 renal): 77.7% (inactive)
growth (HL-60(TB) leukemia): 97.3% (inactive)
growth (CCRF-CEM leukemia): 98.4% (inactive)
